Source: PubChem BioAssay (National Center for Advancing Translational Sciences (NCATS))
Only some compounds are listed: those with a hit (about 2.3% of all), similar ones and a draw of the others.
FUS suppressor: rescues growth of FUS-expressing yeast. S. cerevisiae FUS-expressing, growth rescue, OD600, 24 h. Potency, µM (series often up to 76.6 µM), actives largely listed as activators. 390,000 compounds, 0.24% hits; note: nearly all actives have a fitted effect of over 55% in size
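Yeast expressing FUS under galactose induction, OD 0.005 in 2% galactose medium; compounds in a dilution series, 24 h at 30C. Growth rescue by absorbance at 600 nm; CP55940 positive control, DMSO negative.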
TDP43 rescue: rescues yeast growth from TDP-43 toxicity; TDP-43 expressing yeast growth rescue, BacTiter-Glo, 24 h; Potency, µM (highest dose often 46.1 µM), actives largely listed as activators; 410,000 compounds, 1.8% hits; AID 652104; note: nearly all actives have a fitted effect of over 50% in size
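Readout is BacTiter-Glo luminescence of cell growth, so inhibitors register as activators. TDP-43-expressing yeast at OD600=0.02 in galactose medium, after raffinose pregrowth to mid-log, were incubated with compound for 24 hr at 30 deg C.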
CCT chaperon mod: modulators of cytosolic chaperonin (CCT/TRiC) activity | activity change, % (no concentration beside the values), hits read low | AID 651819 | 360,000 compounds, 0.3% hits | purified chaperonin ATPase assay, HTRF ADP detection, 30 min; in the data active = activity change below about -30%
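ATPase activity: ADP formed was measured by HTRF Transcreener (665/615 nm ratio) after 30 min at 37 deg C with 10 uM ATP. Compounds screened at one 76 uM concentration against 40 or 20 nM TRiC in Tris pH 7.4/KCl/MgCl2/DTT buffer.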
aSyn rescue: rescues yeast growth from alpha-synuclein toxicity; Yeast expressing alpha-synuclein, growth rescue, BacTiter-Glo, 24 h; Potency, µM (doses to about 46.1 µM), actives largely listed as activators; 370,000 compounds, 0.14% hits; note: nearly all actives have a fitted effect of over 65% in size
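Rescue of yeast growth: cells expressing toxic alpha-synuclein, induced in galactose at OD600 0.02, incubated with compound 24 h at 30 C. ATP luminescence quantified growth; inhibitors of toxicity appear as activators.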
Mm-Cpn inhibitor: inhibitors of Methanococcus maripaludis chaperonin TRiC (MmCpn); Potency, µM (series often up to 76.9 µM), most hits filed as inhibitors; purified Mm-Cpn ATPase, ADP Transcreener TR-FRET; 330,000 compounds, 0.031% hits; AID 504842; note: nearly all actives have a fitted effect of over 80% in size
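25 nM Mm-CPN + cpd, 10 min 37°C; + 10 uM ATP, 30 min 37°C; buffer 30 mM Tris pH 7.4, 100 mM KCl, 5 mM MgCl2, 1 mM DTT; Transcreener ADP HTRF detection 30 min RT.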
Abeta rescue: compounds reversing amyloid beta toxicity in yeast; yeast expressing A-beta42, growth rescue, OD600, 48 h; response scale: 0% DMSO, 100% iron-clioquinol control; Potency, µM (highest dose often 46.1 µM), usual class: activators; 410,000 compounds, 0.063% hits; note: nearly all actives have a fitted effect of over 55% in size
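Growth rescue measured by 600 nm absorbance after 48 h yeast culture at 30 C with compound. Values normalized between DMSO and an equimolar ferric chloride plus clioquinol control.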
Large screens that a line does not name were inactive. Unless noted, calls come from the whole dose curve; as a rule, active = well fitted curve in the direction sought with a large enough effect; inconclusive = small, poorly fitted or top-dose-only effect, or another doubt; inactive = no such curve, though single readings can be large; an effect the other way counts as inactive or inconclusive.

COc1cc2c(cc1OC)/C(=C/C(=O)c1ccc(F)cc1)NCC2	TDP43 rescue 10µM
COc1cc(/C=N/Nc2ccc(C(F)(F)F)cn2)ccc1O	TDP43 rescue inconclusive
Cc1cc(Nc2cccc(C(F)(F)F)c2)nc2ccc(NC(=O)c3cccnc3)cc12	FUS suppressor inconclusive, TDP43 rescue inconclusive (no result: CCT chaperon mod, aSyn rescue, Mm-Cpn inhibitor)
Cc1cc(Nc2cccc(Cl)c2C)n2nc(Cc3ccccc3)nc2n1	TDP43 rescue 22µM (no result: CCT chaperon mod, aSyn rescue, Mm-Cpn inhibitor)
O=C(O)c1ccc(/C=N/Nc2ccc(C(F)(F)F)cn2)cc1	TDP43 rescue 8.9µM
CN(C)c1ccc(CN(Cc2ccco2)C(=O)COc2ccc(F)cc2)cc1	none (no result: CCT chaperon mod, aSyn rescue, Mm-Cpn inhibitor)
O=C(Nc1nccs1)c1cc(-c2ccco2)nc2ccccc12	none
CCN(C[C@H]1N[C@@](C)(C(=O)OC)[C@H]2C(=O)N(Cc3ccccc3)C(=O)[C@@H]12)C(=O)c1ccc(F)cc1	CCT chaperon mod -33.6
CC(=O)N1c2ccccc2C(=O)C1N1CCN(c2ccccc2F)CC1 (stereo not given)	TDP43 rescue 35µM, Abeta rescue inconclusive (no result: CCT chaperon mod, aSyn rescue, Mm-Cpn inhibitor)
N#CC1=C(N2CCCCC2)c2cc3c(n2C1=O)CCCC3	TDP43 rescue 14µM
CCOC(=O)c1[nH]c(C)c(CCC(=O)Nc2ccc(N(CC)CC)cc2C)c1C	none (no result: CCT chaperon mod, aSyn rescue, Mm-Cpn inhibitor)
COc1ccc(Cl)cc1C(=O)Nc1ccc2nc(Nc3cccc(Cl)c3)cc(C)c2c1	FUS suppressor inconclusive, Abeta rescue inconclusive (no result: CCT chaperon mod, aSyn rescue, Mm-Cpn inhibitor)
C=C1C=C(C(F)F)n2ncc(C(=O)NCc3ccc(OC)c(OC)c3)c2N1	none (no result: FUS suppressor, TDP43 rescue, CCT chaperon mod, Mm-Cpn inhibitor, Abeta rescue)
CCOc1ccc(N(CC)C(=O)Cc2c(C(=O)O)n(C)c3ccccc23)cc1	Abeta rescue inconclusive
N#Cc1c(-c2ccc3c(c2)OCO3)csc1N	TDP43 rescue 16µM
Nc1c(Cl)c(Cl)nc(C(=O)OCC(=O)N2CCCC2=O)c1Cl	none
CCOC(=O)[C@]12CCCC=C1N(Cc1ccc(Cl)cc1Cl)C(=O)[C@H](CC(=O)N1CCCC1)C2	none (no result: Mm-Cpn inhibitor)
O=C(O)CCC(=O)Nc1ccc(NC(=O)c2ccc(Cl)cc2Cl)c(Cl)c1	CCT chaperon mod -135
CCOC(=O)CSC1=NC(=O)/C(=C/c2ccc(Br)cc2)S1	TDP43 rescue 11µM
CCOC(=O)/C=C(\C)Sc1cc(=O)oc2ccccc12	TDP43 rescue 14µM
C[C@@]12CCC3[C@@](CCC4[C@@]3(C)CCC[C@@]4(C)C(=O)O)(CC1=O)C2 (stereo not given in full)	TDP43 rescue 20µM
O=C(Cn1cnc2ccccc2c1=O)N1CCN(Cc2ccc(F)cc2)CC1	none (no result: TDP43 rescue, CCT chaperon mod, aSyn rescue, Mm-Cpn inhibitor, Abeta rescue)
CCOC(=O)[C@]12CCCC=C1N(Cc1ccc(Cl)cc1Cl)C(=O)[C@H](CC(=O)N1CCN(C(=O)c3ccco3)CC1)C2	FUS suppressor 18µM, TDP43 rescue 16µM (no result: Mm-Cpn inhibitor)
C/C(=N\NC(=O)c1cc(-c2cccs2)nc2ccccc12)c1ccccn1	TDP43 rescue 22.4µM, aSyn rescue 14.1µM, Abeta rescue 12.6µM
COc1ccc(C(=O)C[n+]2cccc3cc(Cl)ccc32)cc1	none (no result: FUS suppressor, TDP43 rescue, CCT chaperon mod, Mm-Cpn inhibitor, Abeta rescue)
O=c1c2ccccc2nnn1CSc1ccc2ccccc2n1	TDP43 rescue 18µM, aSyn rescue inconclusive (no result: FUS suppressor)
Ic1ccc(Nc2nc(NCCN3CCOCC3)nc(N3CCCC3)n2)cc1	none (no result: FUS suppressor, TDP43 rescue, CCT chaperon mod, Mm-Cpn inhibitor, Abeta rescue)
O=C(NC(=S)N1CCN(c2ccc(C(F)(F)F)cc2[N+](=O)[O-])CC1)c1cccs1	TDP43 rescue 20µM (no result: FUS suppressor)
Cc1ccc(C)c(NC(=S)NNc2ccc(F)cc2F)c1	FUS suppressor inconclusive, TDP43 rescue 12.6µM, Abeta rescue inconclusive
O=[N+]([O-])c1ccc(O/N=[N+](\[O-])N2CCCC2)c([N+](=O)[O-])c1	none (no result: FUS suppressor, TDP43 rescue, CCT chaperon mod, Mm-Cpn inhibitor, Abeta rescue)
CCc1ccc(C2C(C#N)=C(N)SC(N)=C2C#N)s1	Mm-Cpn inhibitor 35µM, Abeta rescue inconclusive
COc1ccc(N2CCC(CNC(=S)Nc3ccc(C)cc3C)C2)cc1 (stereo not given)	FUS suppressor inconclusive, TDP43 rescue inconclusive, Abeta rescue 22µM
O=C(OCCCN1CCC2(CCCCC2)C1=O)c1ccccc1	none (no result: TDP43 rescue, CCT chaperon mod, aSyn rescue, Mm-Cpn inhibitor, Abeta rescue)
O=S(=O)(NCc1nc2cccnc2n1Cc1ccc(F)cc1)c1ccc(Cl)s1	none (no result: CCT chaperon mod, aSyn rescue, Mm-Cpn inhibitor)
COc1ccc2c(-c3ccccc3)cc(SCC(=O)NC(N)=O)nc2c1	none
O=C(Cn1nc(-c2ccccc2)c2c(c1=O)CCCC2)Nc1ccc(F)c(Cl)c1	FUS suppressor 10µM (no result: CCT chaperon mod, aSyn rescue, Mm-Cpn inhibitor)
CC1C/C(=C/c2cccn2C)C(=O)/C(=C/c2cccn2C)C1 (stereo not given)	TDP43 rescue 13µM
